Screening data from PubChem.
In the library only some 3.7% were active in any assay of this set; here they are far more common.
ERa SRC1 pot: enhances coactivator binding to human estrogen receptor alpha; P03372; TR-FRET ERalpha-LBD/SRC-Cy5 coactivator binding, 2 h; 100 = basal binding, no effect; coactivator binding (% of control), % at 25.6 µM; 86,000 compounds, 1.3% hits; in the data active = activity above about 200%;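 note: binding measured in presence of low estradiol as agonist stimulus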
Target sequence (P03372 whole entry, looked up, the tested form may be a part): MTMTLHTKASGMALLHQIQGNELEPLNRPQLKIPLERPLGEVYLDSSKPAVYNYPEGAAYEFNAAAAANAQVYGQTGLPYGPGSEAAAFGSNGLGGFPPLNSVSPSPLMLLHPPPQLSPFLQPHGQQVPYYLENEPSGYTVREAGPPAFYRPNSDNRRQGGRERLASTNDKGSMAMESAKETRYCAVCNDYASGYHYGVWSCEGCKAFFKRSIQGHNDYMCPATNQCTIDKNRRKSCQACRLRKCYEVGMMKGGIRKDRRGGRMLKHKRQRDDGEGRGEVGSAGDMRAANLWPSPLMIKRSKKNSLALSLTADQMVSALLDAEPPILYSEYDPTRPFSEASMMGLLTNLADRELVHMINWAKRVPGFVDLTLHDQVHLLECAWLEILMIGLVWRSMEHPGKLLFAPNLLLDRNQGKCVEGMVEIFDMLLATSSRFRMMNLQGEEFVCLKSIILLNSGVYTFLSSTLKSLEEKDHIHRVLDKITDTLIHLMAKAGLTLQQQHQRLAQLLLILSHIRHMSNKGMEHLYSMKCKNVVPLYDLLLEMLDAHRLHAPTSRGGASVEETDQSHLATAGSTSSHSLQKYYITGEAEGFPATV
ERb SRC1 inh: ER-beta (human) coactivator binding inhibition; Q92731; TR-FRET ER-beta LBD / SRC1-Cy5 peptide binding; receptor agonist-loaded with 1 µM estradiol; inhibition, % at 25.6 µM; 86,000 compounds, 1.3% hits;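 active = compounds whose percent inhibition of the receptor-coactivator binding signal exceeds about 50% in the single-dose screen, limit read from the data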
Smad3 inh: Smad3 (human) transcription factor binding inhibition; P84022; TR-FRET Smad3/Dy647-FoxH1 peptide binding, europium anti-His; inhibition, % at 25 µM; 88,000 compounds, 0.29% hits; AID 630;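 active = compounds that reduce the energy-transfer binding signal between the protein and its labelled peptide by more than half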
ERa coact inh: ER-alpha (human) coactivator binding inhibition. P03372. 86,000 compounds, 1.7% hits. TR-FRET ER-alpha LBD / SRC-1 peptide, estradiol-bound. inhibition, % at 25.6 µM; in the data active = inhibition above about 50%
Large screens that a line does not name were inactive; [ ] = another dose, or the depositor's remark.

CCOc1ccc(-c2nnc3sc(-c4ccccc4OC)nn23)cc1	ERa SRC1 pot 941[fluorescence artefact?]
Cc1cc(C)c(C(=O)CSc2nnc(-c3ccccc3Br)o2)cc1C	ERa SRC1 pot 273[fluorescence artefact?]
Cn1c(Cn2c(=O)sc3ccccc32)nnc1SCC(=O)Nc1ccc(Cl)cc1	ERa SRC1 pot 231[fluorescence artefact?]
O=C(NCCCN1CCCC1)c1ccc(CS(=O)(=O)c2ccc(Br)cc2)o1	none
COc1ccc(Cn2cc3c(-c4ccc(F)cc4)nnc-3c3cc(OC)c(OC)cc32)cc1	ERa SRC1 pot 262.4[fluorescence artefact?]
COc1ccccc1CNC(=O)c1cnccn1	ERa coact inh 61.4[fluorescence artefact?]
Cc1c(Cl)cccc1NC(=O)C[C@H]1Sc2ccccc2NC1=O	none (no result: ERa SRC1 pot, ERb SRC1 inh, ERa coact inh)
O=S(=O)(Nc1ncn[nH]1)c1ccc(Cl)cc1	none
COc1ccc(CCn2c(=N)c(C(=O)NCc3ccco3)cc3c(=O)n4ccccc4nc32)cc1OC	none
CC(C)OC(=O)C(C)Oc1ccc(C(=O)NCCc2ccccc2)cc1 (stereo unspecified)	none
CCOC(=O)c1sc(NC(=O)c2ccc3ncsc3c2)nc1C	ERa SRC1 pot 473
O=C(O)c1ccc([N+]2=Cn3c(nc4ccccc43)C2)cc1	none (no result: ERa SRC1 pot, ERb SRC1 inh, ERa coact inh)
COc1cc2[nH]c(=S)n(C3CCCC3)c(=O)c2cc1OC	none
CCOC(=O)c1[nH]c(C)c(/C(O)=C2\C(=O)C(=O)N(CCN(C)C)C2c2cccc(OC)c2OC)c1C (stereo unspecified)	ERa SRC1 pot 599[fluorescence artefact?]
Cc1ccc2nc(/C(C#N)=C/c3cn[nH]c3-c3ccc(F)cc3)[nH]c2c1	none
O=C1CCC[C@H]1C(=O)Nc1ccc2ccccc2c1	none (no result: ERa SRC1 pot, ERb SRC1 inh, ERa coact inh)
CN1CCc2c(sc3ncn4nc(-c5ccccc5O)nc4c23)C1	ERb SRC1 inh 77.2[fluorescence artefact?], ERa coact inh 93.8[fluorescence artefact?]
c1ccc(-c2ccc(-c3cnc4n3CCCCC4)cc2)cc1	none
CN(C)[C@H]1C(=O)C(C(=O)NCN2CCCC2)=C(O)[C@@]2(O)C(=O)C3=C(O)c4c(O)cccc4[C@](C)(O)[C@H]3C[C@H]12	none (no result: ERa SRC1 pot, ERb SRC1 inh, ERa coact inh)
CCC(=O)c1coc2ccc(O)cc12	ERb SRC1 inh 78[fluorescence artefact?], ERa coact inh 67[fluorescence artefact?]
COc1ccccc1CN(Cc1cc2cc3c(cc2[nH]c1=O)OCCO3)Cc1nnnn1Cc1ccco1	none
O=C(CSc1nnc(SCC(=O)c2ccco2)s1)c1ccco1	ERb SRC1 inh 53, ERa coact inh 60
COc1ccc(N=C2NC(=O)S/C2=C\c2ccc(N(C)C)cc2)cc1	ERb SRC1 inh 52, ERa coact inh 54
COc1cc(NC(=O)CCNC(=O)Cn2cnc3ccccc3c2=O)cc(OC)c1OC	ERa coact inh 83[fluorescence artefact?]
CC1CC(NS(=O)(=O)c2cccs2)CC(C)(C)C1 (stereo unspecified)	none
CCOC(=O)C1=C(C)NC(=O)NC1c1ccco1 (stereo unspecified)	ERb SRC1 inh 66
CN(C)c1nc(-c2ccccn2)nnc1-c1ccccc1	ERa coact inh 58[fluorescence artefact?]
c1ccc(Cc2nc3ccccc3o2)cc1	none
N#Cc1c(C(F)(F)F)cc(-c2ccccc2)nc1SCc1nc(N)nc(N2CCOCC2)n1	ERa SRC1 pot 362[fluorescence artefact?], ERa coact inh 62
Cc1ccc2nc(-c3ccc(NC(=O)C4CCCO4)cc3)[nH]c2c1 (stereo unspecified)	none
CC1=C(C(=O)OC(C)C)C(c2ccco2)NC(=O)N1 (stereo unspecified)	ERb SRC1 inh 55[fluorescence artefact?]
Nc1ccc(-c2nc3c(Cl)c(N)ccc3[nH]2)cc1	ERb SRC1 inh 53[fluorescence artefact?]
COc1ccccc1NC(=O)NC(=O)N(C(C)C)S(C)(=O)=O	none
c1ccc(Cn2nnc3c(NCc4ccc5c(c4)OCO5)nc(C4CC4)nc32)cc1	ERa coact inh 79[fluorescence artefact?]
O=C(NCCCN1CCCCCC1)c1ccc(CS(=O)(=O)Cc2ccccc2F)o1	ERa SRC1 pot 636[fluorescence artefact?], Smad3 inh 69
O=C(COc1ccccc1)Nc1ccc(Cl)c(-c2nc3ncccc3o2)c1	ERa SRC1 pot 226[fluorescence artefact?], ERa coact inh 50
CCOc1cc(S(=O)(=O)N2CCCCCC2)ccc1F	none
COc1nc2cc(C)ccc2cc1-c1noc(-c2cccnc2)n1	ERa coact inh 50[fluorescence artefact?]
CCOc1cccc(-c2nnc3sc(-c4ccc(C)cc4)nn23)c1	none
O=C(CSc1nc2ccccc2c(=O)[nH]1)c1ccc(O)c(O)c1	ERb SRC1 inh 66, ERa coact inh 59[fluorescence artefact?]
CCOC(=O)c1csc(NC(=O)c2ccc(OC)c(OC)c2)n1	ERa SRC1 pot 279[fluorescence artefact?]
CCc1nc(N)nc(N)c1-c1ccc(Cl)cc1	ERa SRC1 pot 246
CCOc1cccc(-c2nnc3sc(-c4ccco4)nn23)c1	ERa SRC1 pot 244
COc1cccc(=O)c2c(C)n(C)c(C)c12	ERb SRC1 inh 51[fluorescence artefact?]
Cc1ccc(C(=O)Nc2ccc(O)c(C(=O)O)c2)o1	none
CC(C)[C@](N)(C(=O)O)c1ccccc1	none (no result: ERa SRC1 pot, ERb SRC1 inh, ERa coact inh)
O=C(CSC1=NCCN1)Nc1ccccc1	none (no result: ERa SRC1 pot, ERb SRC1 inh, ERa coact inh)
COc1ccc(CNC(=O)COC(=O)c2cc(-c3ccco3)nc3ccccc23)cc1	ERb SRC1 inh 77, ERa coact inh 87[fluorescence artefact?]
Cc1c(C(=O)NCC(C)C)sc2nc(-c3ccc(F)cc3)cn12	none
